Among the test systems are HCT-15 colon; HT29 colon; SNB-75 CNS; SNB-19 CNS; U251 CNS; PC-3 prostate; SK-MEL-5 melanoma; UACC-62 melanoma; LOX IMVI melanoma; SK-MEL-28 melanoma.
Common to all, as to assay: NCI-60 one-dose screen, 48 h (100 = growth as untreated, 0 = no growth, -100 = all killed)
What all share (conditions): 10 µM unless noted

This is part of a sample that, as a whole, favours compounds with a hit. Of some 83,000 tested, about 20% had one in any assay.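 Step 1: grow cells in 96-well plates. Step 2: add test compound at a single concentration. Step 3: incubate 48 h. Step 4: record percent growth.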 Unmarked numbers belong to inactive results. Calls of active or inactive are those of the source. How the source made its calls: active means growth percent below 10; inactive means the rest.

As for `Nc1ncnc2c1c(-c1ccc(Oc3ccccc3)cc1)nn2C[C@H]1SSC[C@@H]1O`, the growth is 65.7% in the assay with HCT-15 colon; 5.36% (active) with HT29 colon; 37.3% with SNB-75 CNS; 66.5% in the assay on SNB-19 CNS; 45.9% in the assay on U251 CNS; 64% in the assay on PC-3 prostate. The growth was -73.9% (active) in the assay on SK-MEL-5 melanoma, -66.7% (active) with UACC-62 melanoma, 11.9% in the assay with LOX IMVI melanoma and -29.4% (active) in the assay with SK-MEL-28 melanoma.

On to `CCC1CN2C(=N1)c1ccccc1-c1cc(Cl)ccc12` (stereo not given), for which the growth in the assay with HCT-15 colon is 18.3%; in the assay on HT29 colon, 5.27% (active); with SNB-75 CNS, 42.6%; with SNB-19 CNS, 26.2%; in the assay on U251 CNS, 14.8%; in the assay on PC-3 prostate, 21.6%. Further, the growth in the assay with SK-MEL-5 melanoma was -5.14% (active); in the assay with UACC-62 melanoma, 3.38% (active); in the assay on LOX IMVI melanoma it was 2.76% (active); in the assay with SK-MEL-28 melanoma it was 70.7%.

As for `COc1cc(/C=C/C(=O)N2CCC=CC2=O)cc(OC)c1OC`, the growth is 1.7% (active) in the assay on HCT-15 colon; 23.2% with HT29 colon; 75.7% in the assay on SNB-75 CNS; 72.9% in the assay on SNB-19 CNS; 68.3% with U251 CNS; 79.7% in the assay with PC-3 prostate. The growth in the assay on SK-MEL-5 melanoma is 73.8%; in the assay with UACC-62 melanoma, 40.8%; in the assay with LOX IMVI melanoma, 10.2%; with SK-MEL-28 melanoma it was 56%.

With `NS(=O)(=O)c1ccc(Nc2nc(O)c(/C=C3\C=Nc4ccccc43)s2)cc1`, the growth was 107% in the assay with HCT-15 colon; 114% in the assay with HT29 colon; 93.7% in the assay with SNB-75 CNS; 91.6% in the assay with SNB-19 CNS; 94.6% with U251 CNS; 92.1% in the assay with PC-3 prostate. For the same compound, the growth with SK-MEL-5 melanoma is 101%; with UACC-62 melanoma, 82.6%; in the assay on LOX IMVI melanoma, 97.3%; in the assay on SK-MEL-28 melanoma, 110%.

Turning to `CN1CCN(CC(=O)N(C)c2ccc(N=C(c3ccccc3)c3c(O)[nH]c4ccc(C#N)cc34)cc2)CC1`, the growth in the assay with HCT-15 colon was 64.7%; in the assay on HT29 colon it was 10.7%; in the assay on SNB-75 CNS it was 3.45% (active); with SNB-19 CNS, 61.1%; with U251 CNS, 35.8%; in the assay on PC-3 prostate, 36.4%. Besides, the growth is 25.8% with SK-MEL-5 melanoma, 68.1% with UACC-62 melanoma, 13.2% in the assay on LOX IMVI melanoma and 53% in the assay with SK-MEL-28 melanoma.

As to `CN(C)CCCOc1c(Br)cc(/C=C/C(=O)N(C)CCc2cc(Br)c(OCCCN(C)C)c(Br)c2)cc1Br`, the growth in the assay with HCT-15 colon was 9.92% (active); with HT29 colon, -19.1% (active); in the assay with SNB-75 CNS, 73.3%; in the assay on SNB-19 CNS, 48.6%; with U251 CNS, 7.24% (active); with PC-3 prostate it was 65.1%. The growth in the assay with SK-MEL-5 melanoma was 64.4%; in the assay on UACC-62 melanoma it was -26.5% (active); with LOX IMVI melanoma, -23.1% (active); in the assay on SK-MEL-28 melanoma, -49.4% (active).

Take `Nc1ncnc2c1ccn2-c1cccc(NC(=O)c2cccc(C(F)(F)F)c2)c1`: the growth was 41.7% in the assay on HCT-15 colon; 58.4% in the assay on HT29 colon; 67% in the assay on SNB-75 CNS; 88.4% with SNB-19 CNS; 44.9% in the assay with U251 CNS; 51.7% with PC-3 prostate. Further, the growth with SK-MEL-5 melanoma is 41.1%; with UACC-62 melanoma, 77.3%; with LOX IMVI melanoma, 62.2%; with SK-MEL-28 melanoma it was 85.1%.

As to `Cc1ccc2nc(-c3ccc(-n4on4-c4ccc(/C=C/c5ccc(-n6on6-c6ccc(-c7nc8ccc(C)cc8s7)cc6)cc5S(=O)(=O)O)c(S(=O)(=O)O)c4)cc3)sc2c1`, the growth in the assay on HCT-15 colon was 109%; in the assay with HT29 colon, 113%; in the assay with SNB-75 CNS, 107%; in the assay with SNB-19 CNS, 117%; in the assay with U251 CNS it was 115%; in the assay on PC-3 prostate it was 98%. In addition, the growth is 107% in the assay on SK-MEL-5 melanoma, 105% with UACC-62 melanoma, 97% in the assay with LOX IMVI melanoma and 107% in the assay on SK-MEL-28 melanoma.

With `COc1ccc(N)c(S)c1`, the growth in the assay on HCT-15 colon was 97%; with HT29 colon it was 100%; with SNB-75 CNS it was 84.6%; in the assay with SNB-19 CNS, 100%; in the assay on U251 CNS, 93.8%; in the assay on PC-3 prostate, 73.4%. For the same compound, the growth is 91.5% in the assay with SK-MEL-5 melanoma, 93.5% with UACC-62 melanoma, 92.3% with LOX IMVI melanoma and 113% in the assay with SK-MEL-28 melanoma.

Take `Cc1cc(O[C@@H]2O[C@@H](C)[C@H](O)[C@@H](O)[C@H]2O)c2c3c(c(O[C@@H]4O[C@@H](C)[C@H](O)[C@@H](O)[C@H]4O)cc2c1)C(=O)c1c(O)cccc1C3=O`: the growth in the assay on HCT-15 colon was 87.9%; with HT29 colon it was 72.4%; with SNB-75 CNS it was 52.2%; in the assay on SNB-19 CNS it was 94.3%; in the assay with U251 CNS, 82%; in the assay with PC-3 prostate it was 56.7%. The growth with SK-MEL-5 melanoma was 67.8%; with UACC-62 melanoma it was 65.6%; in the assay with LOX IMVI melanoma, 74%; in the assay on SK-MEL-28 melanoma it was 90.8%.

With `CC1(C)Cc2c(Br)c(Br)c(Br)c(OCC(O)CN3CCN(c4ccccn4)CC3)c2O1` (stereo not given), the growth is 79.7% with HCT-15 colon; 69.7% with HT29 colon; 187% in the assay on SNB-75 CNS; 101% in the assay on SNB-19 CNS; 82.3% in the assay with U251 CNS; 48.5% in the assay on PC-3 prostate. Further, the growth in the assay on SK-MEL-5 melanoma is 63.5%; with UACC-62 melanoma, 92.9%; in the assay with LOX IMVI melanoma it was 68.6%; with SK-MEL-28 melanoma, 115%.

Turning to `CCCCCCCCCCCCCCCCNc1ccccc1`, the growth in the assay on HCT-15 colon is 103%; with HT29 colon, 87.1%; in the assay with SNB-75 CNS it was 107%; in the assay with SNB-19 CNS, 108%; in the assay with U251 CNS, 86.2%; with PC-3 prostate it was 82%. The growth is 104% in the assay on SK-MEL-5 melanoma, 98.8% in the assay on UACC-62 melanoma, 101% with LOX IMVI melanoma and 113% with SK-MEL-28 melanoma.

As for `COc1ccc(-c2nn(-c3ccc(NC(=O)Nc4cc(C(F)(F)F)cc(C(F)(F)F)c4)cc3)cc2-c2ccncc2)cc1Cl`, the growth with HCT-15 colon is 9.81% (active); in the assay on HT29 colon, 11.7%; in the assay with SNB-75 CNS, 34.4%; in the assay with SNB-19 CNS, 31.5%; with U251 CNS, 11.8%; in the assay on PC-3 prostate it was 3.33% (active). For the same compound, the growth is 9.61% (active) in the assay with SK-MEL-5 melanoma, 15.6% in the assay with UACC-62 melanoma, 15% in the assay on LOX IMVI melanoma and 30.1% with SK-MEL-28 melanoma.
